Source: PubChem BioAssay (several laboratories)
Most compounds without a hit are left out; they make up all but 1.4% or so of the library.
VHR inh abs: DUSP3 (human) phosphatase inhibition; recombinant VHR phosphatase, pNPP absorbance; 290,000 compounds, 0.52% hits; P51452; inhibition, % at 13.3 µM; in the data active = inhibition above about 50%
BJeLR lethal: kills HRASV12-expressing BJeLR cells | BJeLR (HRASV12) viability, CellTiter-Glo ATP luminescence, 48 h | inhibition, % (no concentration beside the values) | 300,000 compounds, 0.17% hits | AID 1554; in the data active = inhibition above about 50%
3CLpro inhibitor: SARS-CoV 3CLpro protease inhibition; recombinant SARS-CoV 3CLpro, quenched FRET peptide cleavage; P0C6X7; inhibition, % at 6 µM; 290,000 compounds, 0.14% hits; AID 1706; in the data active = inhibition above about 12%
PrPC TRFRET: reduces human prion protein on the cell surface | inhibition, % at 13.8 µM | 370,000 compounds, 0.43% hits | cell surface PrPC, TR-FRET read-out | AID 720596; in the data active = inhibition above about 24%; note: 0% = median of the test wells and 100% = reference compound wells
ugtP null kill: kills S. aureus RN4220 lacking UgtP; growth inhibition, % (no concentration beside the values); S. aureus RN4220 ugtP deletion, OD600 growth, 16 h; 330,000 compounds, 0.54% hits; in the data active = growth inhibition above about 68%;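 note: plate controls were untreated wells for no effect and antibiotic for full effect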
Sa RN4220 lethal: S. aureus RN4220 growth inhibition. 330,000 compounds, 0.33% hits. OD600, 16 h. inhibition, % (concentration not given with the values); in the data active = inhibition above about 85%;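 note: plate controls were untreated cells for no effect and reference antibiotic for full effect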
PrPC confirm: cell surface PrPC inhibition, TR-FRET confirmation; shares compounds with PrPC TRFRET; cell surface PrPC level; inhibition, % at 13.8 µM; 1,500 compounds, 65% hits; in the data active = inhibition above about 25%
LD9 cytotox: counter-screen for PrPc inhibitors: cytotoxicity in LD9 cells; inhibition, % at 13.8 µM; shares compounds with PrPC TRFRET; luminescence viability; 1,500 compounds, 29% hits; AID 743201; in the data active = inhibition above about 9.5%
* hit, by the source's call; / = no result shown.

SMILES	VHR inh abs	BJeLR lethal	3CLpro inhibitor	PrPC TRFRET	ugtP null kill	Sa RN4220 lethal	PrPC confirm	LD9 cytotox
COC(=O)c1sc(NC(=S)NNC(=O)c2c(Br)c(C)nn2C)c(C(=O)OC)c1C	40	3	2	132*	15	9	146*	-3
COc1nc(-c2ccccc2)c2cc(Br)ccc2n1	/	-17	/	36*	9	2	71*	4
Cc1cc2ncc(C(=O)Nc3ccccc3)c(C)n2n1	-23	6	-4	-2	1	4	/	/
O=C(Cc1ccccc1)Nc1cccc(NC(=O)c2cccs2)c1	12	-13	6	32*	-3	9	17	-5
CCc1nc(SCC(=O)Nc2nc3c(s2)CCCC3)c2ccccc2n1	19	-1	-1	30*	-31	3	72*	-9
Nc1nc(-c2ccco2)c(-c2ccco2)s1	14	-7	-6	-4	-2	1	/	/
CSc1sc(C(=O)O)c2c1C(=O)CC(C)(C)C2	/	-13	/	-3	-2	-2	/	/
COc1ccc(OCC(=O)OCC(=O)NC2CCCCC2C)cc1 (centres undefined)	/	/	/	4	4	2	/	/
O=C(NN=Cc1ccc(O)cc1)c1cc(-c2ccc(Cl)cc2)n[nH]1	/	/	/	26*	/	/	32*	4
CC(C)(C)c1nc(SCC(=O)NNC(=O)c2ccccc2)c2ccccc2n1	17	-6	5	45*	9	9	67*	-11
S=c1nc(Cc2ccccc2)[nH]c2ccccc12	34	-9	-2	31*	-3	-2	26*	-4
COc1ccc(C2CC=C(C(=O)O)C(c3ccc(Cl)cc3)N2S(=O)(=O)c2ccc(C)cc2)cc1OC (centres undefined)	/	/	/	/	21	12	/	/
CCOC(=O)c1c(N)sc(C(O)(C(F)(F)F)C(F)(F)F)c1-c1ccc(F)cc1	19	-11	9	-5	1	56	/	/
CC(C)C[C@H](NC(=O)c1[nH]cnc1C(=O)N[C@H](C)c1ccccc1)C(=O)OC(C)(C)C	21	4	7	27*	/	/	24	-2
O=C(O)CCCN1C(=O)/C(=C\c2ccccc2OCc2ccccc2)SC1=S	24	-9	4	9	16	27	/	/
COC(=O)CC1c2cc(C(F)(F)F)ccc2S(=O)(=O)N1C1CCCC1 (centres undefined)	/	/	/	/	0	3	/	/
CC(C)CC(COc1ccccc1)N1CCN(C)CCC1=O (centres undefined)	/	/	/	/	4	4	/	/
CC(=O)Nc1ccc(S(=O)(=O)N2CCC(C(=O)NCCC(=O)Nc3ccccc3)CC2)cc1	-6	2	4	-3	-1	-1	/	/
Cc1cc2ccccc2n1CCNC(=O)C1CCCC1	24	-3	1	40*	-2	0	4	1
Cc1nc2ccccc2c(=O)n1NC(=O)C=Cc1ccccc1	/	/	/	/	-4	6	/	/
COC(=O)[C@]1(C)CCC[C@@]2(C)C3CC[C@@]4(C)C[C@]3(CCC21)CC(=O)N4 (some centres undefined)	/	/	/	-4	14	16	/	/
Cc1ccc(C(C)C)c(OCc2ccc(C(=O)N/N=C/c3ccc(O)c(O)c3)cc2)c1	14	-8	2	28*	/	/	41*	11*
CCOC(=O)CSc1nc(C(C)(C)C)nc2ccccc12	13	6	1	32*	10	1	58*	1
COc1ccc2c(c1)OCC1C2N2C(=O)c3ccc(C)cc3NC(=O)[C@@]2(C)C1c1ccccc1 (some centres undefined)	/	/	/	/	8	-5	/	/
COc1cc(C#Cc2c(-c3cncn3C)n(C)c3ccc(-c4ccc(OC)nc4)cc23)cc(OC)c1	/	/	/	-6	48	9	/	/
SMILES	VHR inh abs	BJeLR lethal	3CLpro inhibitor	PrPC TRFRET	ugtP null kill	Sa RN4220 lethal	PrPC confirm	LD9 cytotox
Oc1ccccc1C=NN1CCN(Cc2ccccc2)CC1	/	/	/	7	/	/	/	/
CC(C)CCNC(=O)C(c1ccco1)N(Cc1ccccc1)C(=O)c1snc(C(N)=O)c1N (centres undefined)	33	-15	0	1	5	12	/	/
CCN(CC)C(=O)c1ccc2nc([C@H]3C[C@H](O)[C@@H](CO)O3)[nH]c2c1	/	/	/	-3	/	/	/	/
COc1ccc(C2C=CCN(C(=O)C3CCCCC3)CC(=O)N2Cc2ccc(F)cc2)cc1 (centres undefined)	/	/	/	/	8	11	/	/
N#CC(C#N)=C1NC(N)=C(C#N)C(c2ccccc2)=C1C#N	26	-4	4	74*	/	/	103*	-10
O=C(Nc1ccc(Br)cn1)c1ccc(Br)s1	15	7	8	28*	18	-4	44*	-3
O=c1/c(=C\c2cccnc2)sc2nc3ccccc3n12	4	2	-2	/	/	/	/	/
Oc1ccc(/C=N/Nc2nccnc2Cl)c(O)c1	16	68*	1	25*	/	/	33*	24*
COc1ccc(Nc2nc(N3CCCC3)c3ccccc3n2)cc1	-11	11	-4	24*	-6	-1	31*	24*
CCN1C(=O)C2C(c3ccc(SC4CCCCC4)cc3)N3CCC[C@@]3(C(=O)OC)C2C1=O (some centres undefined)	/	/	/	/	-8	3	/	/
COC(=O)[C@]1(Cc2ccccc2)NC(c2ccc(-c3ccc(Cl)c(Cl)c3)cc2)C2C(=O)N(C)C(=O)C21 (some centres undefined)	/	/	/	/	1	-1	/	/
Cc1cc2ccccc2n1CCNC(=O)C1CCCCC1	-15	-4	5	36*	-8	-10	11	-2
O=C1C(=C(I)I)c2ccccc2-c2ccccc21	/	/	/	4	/	/	/	/
CC1CN=C(Nc2ccccc2)N1CCCC1CCCC1 (centres undefined)	/	/	/	/	0	5	/	/
Brc1ccc(-c2nn3c(-c4ccco4)nnc3s2)o1	18	2	-4	62*	-22	20	76*	-3
CC(=O)NC(=S)Nc1ccc(NC(=O)COc2ccc(Cl)cc2)cc1	18	-12	2	41*	-4	7	12	-5
C=CCn1cc(/C=N/Nc2nc3ccccc3[nH]2)c2ccccc21	-6	4	-2	27*	/	/	24	14*
